# Assay outcomes from PubChem BioAssay.
# PrP UTR inh = inhibition of PrP 5' UTR reporter expression; cell-based PrP 5' UTR mRNA reporter, plate reader; inhibition, % (test concentration not listed); actives 0.35% (n = 340,000); AID 488862, 2010; in the data active means inhibition above about 52%; further: 0 = median of the neutral control wells
# PrPC TRFRET = inhibitors of human cell surface prion protein PrPC, primary screen, cell-based, TR-FRET; TR-FRET read-out; inhibition, % at 13.8 µM; actives 0.43% (n = 370,000); AID 720596, 2013; in the data active means inhibition above about 24%; further: 0% = median of the test wells and 100% = reference compound wells
# SARS 3CLpro inh-1 = SARS-CoV 3CLpro protease inhibitors, primary screen, biochemical, quenched FRET; Replicase polyprotein 1ab (Severe acute respiratory syndrome coronavirus), P0C6X7; recombinant SARS-CoV 3CLpro, quenched FRET peptide cleavage; inhibition, % at 6 µM; actives 0.14% (n = 290,000); in the data active means inhibition above about 12%
# MazEF act = activators of E. coli MazEF toxin-antitoxin RNase, primary screen, biochemical, fluorescence, uHTS; actives 0.32% (n = 350,000); AID 504720, 2011; activation, % at 20 µM; FAM/BHQ RNA-DNA oligo cleavage fluorescence, 5 h; Endoribonuclease toxin MazF (Escherichia coli (strain K12)), P0AE70; in the data active means activation above about 50%
# Target sequence (P0AE70 whole entry, looked up): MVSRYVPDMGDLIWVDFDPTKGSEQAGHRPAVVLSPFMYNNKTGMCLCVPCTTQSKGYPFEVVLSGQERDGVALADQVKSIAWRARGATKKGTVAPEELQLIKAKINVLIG
# DUSP3 inh = VHR1 phosphatase inhibitors, primary screen, biochemical, absorbance, uHTS; inhibition, % at 13.3 µM; Dual specificity protein phosphatase 3 (Homo sapiens), P51452; actives 0.52% (n = 290,000); recombinant VHR phosphatase, pNPP absorbance; in the data active means inhibition above about 50%
# Target sequence (P51452 whole entry, looked up): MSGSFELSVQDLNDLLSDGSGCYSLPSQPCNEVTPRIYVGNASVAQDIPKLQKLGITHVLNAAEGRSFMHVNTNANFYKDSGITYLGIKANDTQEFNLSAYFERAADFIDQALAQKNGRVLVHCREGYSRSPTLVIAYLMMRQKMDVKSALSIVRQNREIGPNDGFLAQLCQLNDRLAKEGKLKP
# Mtb hypoxia rep = PubChem AID 1159583 | actives 0.1% (n = 300,000) | M. tuberculosis hypoxia-regulated fluorescent reporter, fluorescence | fluorescence inhibition, % (test concentration not listed); in the data active means fluorescence inhibition mostly above about 23%, no sharp cut-off; inactive means mostly below about 17%
# SARS 3CLpro inh-2 = confirmation of SARS coronavirus 3C-like protease inhibitors, retest, confirmation, biochemical. shares compounds with SARS 3CLpro inh-1. QFRET protease activity assay, 3CLpro. inhibition, % at 6 µM. actives 36% (n = 380); in the data active means inhibition above about 13%
# An asterisk follows results filed as active; . = no result shown. This is a sample that favours compounds with a hit; in the whole collection about 1.5% have one here.
SMILES,PrP UTR inh,PrPC TRFRET,SARS 3CLpro inh-1,MazEF act,DUSP3 inh,Mtb hypoxia rep,SARS 3CLpro inh-2
C=CC(CC(C)C)N(Cc1ccccc1)S(=O)(=O)N(Cc1ccccc1)C(C=C)CC(C)C (stereo unspecified),.,.,.,.,.,2.3,.
O=C(NCCN1CCOCC1)Nc1ccc(Cl)cc1,-6.3,0.6,-0.5,5.2,-11.0,13.1,.
O=C(Nc1nc(-c2cccs2)cs1)c1cc2ccccc2oc1=O,.,.,5.7,.,6.4,.,.
Cc1ccc(-c2nn(Cc3ccccc3)cc2C=CC(=O)O)cc1C,.,.,.,.,.,10.1,.
CN(Cc1nc(-c2ccncc2)no1)S(=O)(=O)c1ccc(Br)cc1,-13.8,-2.0,-6.9,2.0,16.3,16.2,.
CC(=O)Nc1ccc(NC(=O)C/C(C)=N/NC(=O)COc2cc(C)c(Br)cc2Br)cc1,-22.0,-12.3,15.9*,9.0,20.4,.,0.9
COC(=O)c1ccccc1NC(=O)c1ccc2c(c1)OCCCO2,-18.1,-4.1,12.4*,-4.4,9.7,-12.1,-1.8
CCc1ccc2c(c1)C(NC(C)=O)C(=O)N2CCN1CCOCC1 (stereo unspecified),.,-5.8,13.9*,5.2,-3.8,.,49.9*
CCOC(=O)COc1nc(-c2ccco2)cc(-c2ccco2)c1C#N,-26.5,1.5,2.0,-18.0,-0.1,8.3,.
COCc1cccc(C2=CC(=O)CC(c3ccc(OC)cc3)C2)c1 (stereo unspecified),.,.,.,.,.,24.7,.
Clc1cccc(CNc2ccn3nc(-c4ccccc4)cc3n2)c1,.,10.2,.,.,.,.,.
CCOC(=O)C1=C[C@@H](C)N(S(=O)(=O)c2ccc(C)cc2)[C@H]1c1ccccc1,.,7.2,.,.,.,.,.
O=C(NCc1cccnc1)C1CC=CC2CCN(Cc3ccc(Cl)c(Cl)c3)C(=O)C21 (stereo unspecified),.,.,.,.,.,5.2,.
Cc1ccc(CN(C(=O)Cn2nnc3ccccc32)C(C(=O)NCc2ccco2)c2cccs2)cc1 (stereo unspecified),5.6,0.1,25.4*,1.7,1.0,.,19.1*
Cc1cccc(N2CCN(C(=O)c3cc(=O)[nH]c4ccccc34)CC2)c1C,-6.1,-2.8,41.3*,-4.4,18.1,0.0,55.1*
CC1(C)C2CC=C(/C=N/NC(=S)Nc3cccnc3)C1C2 (stereo unspecified),-8.8,-6.3,15.3*,14.4,28.2,.,38.7*
CCC1=C(OC(=O)N(CC)CC)N2C(=O)OC(=NCCc3c[nH]c4ccccc34)[C@]2(Cc2ccccc2)C2C1=CCC1C(=O)N(CC)C(=O)C12 (stereo partly specified),.,.,.,.,.,15.2,.
COc1ccc(C2C=CCN(S(=O)(=O)c3ccc4ccccc4c3)C(C)C(=O)N2Cc2ccc(F)cc2)cc1 (stereo unspecified),.,.,.,.,.,4.8,.
Cc1ccc(S(=O)(=O)/C(=C/Cl)NC(=O)c2ccccc2)cc1,-3.7,-3.5,16.2*,2.9,-0.5,9.6,23.1*
COc1cc(C(=O)NCC(=O)NN=Cc2cccc(OC(=O)c3ccco3)c2)cc(OC)c1OC,.,.,.,.,.,5.4,.
CC(C)CC(NC(=O)c1[nH]cnc1C(=O)NC(Cc1ccccc1)C(=O)OCc1ccccc1)C(=O)OCc1ccccc1 (stereo unspecified),.,.,.,.,.,0.1,.
COC(=O)c1ccc(C23CC4(C2)C(CN(CC2CCCCC2)C4c2ccccc2)C3c2ccc(Cl)nc2)cc1 (stereo unspecified),.,.,.,.,.,-10.9,.
COc1ccc(-c2n[nH]c(C(F)(F)F)c2-c2cc3ccccc3o2)c(O)c1,-18.5,5.7,13.9*,4.7,8.1,7.0,9.2
CCn1cc(C(=O)NC(=S)Nc2ccccc2[N+](=O)[O-])cn1,-28.1,-11.1,12.8*,-1.6,-9.1,-3.3,-4.7
CCC(C)NC(=O)c1ccc(CSCc2ccccc2Cl)o1 (stereo unspecified),-3.7,-3.3,0.6,3.2,-7.6,1.3,.
COc1cc(NS(=O)(=O)c2ccc(NC(=S)NC(=O)c3ccc(F)cc3)cc2)nc(OC)n1,-6.3,-4.1,12.3*,6.0,11.8,5.8,6.0
O=C(NCCc1ccccc1)c1nc2ncccn2n1,-12.7,-2.6,-2.1,3.5,18.1,1.8,.
Cc1nc(N2CCC(C)CC2)c2c(C)c(C(=O)Nc3ccc4c(c3)OCCO4)sc2n1,-15.1,5.7,14.2*,-1.2,5.3,7.6,2.7
